According to PubChem BioAssay (NCI):
Values joined by “and” are separate entries in the source; they are usually repeats but may differ in a detail not shown here. Equal entries are not always repeated. This is part of a sample that, as a whole, favours compounds with a hit. Of some 83,000 tested, about 20% had one in any assay.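 Negative percent growth values reflect cell death: -40 means 40% of the cells present at the start died, and -100 means all died.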 Active and inactive are the calls of the source. The calls were made as follows: active = growth percent below 10; inactive = the rest.

What was measured:
Test in all cases: NCI-60 one-dose screen, 48 h (100 = growth as untreated, 0 = no growth, -100 = all killed)
Details in all cases: 10 µM unless noted
T-47D breast = system: T-47D breast
BT-549 breast = system: BT-549 breast
MDA-MB-435 melanoma = system: MDA-MB-435 melanoma
SW-620 colon = system: SW-620 colon
MCF7 breast = system: MCF7 breast
HCT-116 colon = system: HCT-116 colon
HCC-2998 colon = system: HCC-2998 colon
KM12 colon = system: KM12 colon

Measured: growth

C=C(C)[C@@H]1CC[C@]2(C(=O)O)CC[C@]3(C)[C@H](CC[C@@H]4[C@@]5(C)CCC(N)C(C)(C)[C@@H]5CC[C@]43C)[C@@H]12 (some centres undefined)
active: T-47D breast -4.16% | MDA-MB-435 melanoma -51% | MCF7 breast 2.48% | HCT-116 colon 2.64%
inactive: BT-549 breast 101% | SW-620 colon 16.3% | HCC-2998 colon 23.8% | KM12 colon 24.2%

COc1ccc(-c2ccc(-c3ccc(C(=N)N)cn3)o2)cc1Cl
active: MDA-MB-435 melanoma -69.4% | SW-620 colon -50.3% | MCF7 breast -31.1% | HCT-116 colon 0.389%
inactive: T-47D breast 31.1% | BT-549 breast 57.8% | HCC-2998 colon 67.5% | KM12 colon 16.4%

CCOC(=O)c1cnn(CC(O)CC)c1NC(=O)NCc1ccccc1C(F)(F)F (centres undefined)
inactive: T-47D breast 86.7% | BT-549 breast 84.4% | MDA-MB-435 melanoma 105% | SW-620 colon 108% | MCF7 breast 93.7% | HCT-116 colon 78.5% | HCC-2998 colon 100% | KM12 colon 103%

CCCCC#Cc1c(/C=C(\CCCC)SCC)n(C)c(=O)[nH]c1=O
inactive: T-47D breast 84.4% | BT-549 breast 100% | MDA-MB-435 melanoma 104% | SW-620 colon 106% | MCF7 breast 48.5% | HCT-116 colon 88.3% | HCC-2998 colon 104% | KM12 colon 113%

COc1ccc(NC(=O)Nc2ccccc2CNc2nc(Nc3ccc(OCCN4CCCC4)cc3)ncc2Cl)cc1
inactive: T-47D breast 27.2% | BT-549 breast 32% | HCC-2998 colon 16.3%
active: MDA-MB-435 melanoma -70.9% | SW-620 colon 2.1% | MCF7 breast -60.5% | HCT-116 colon -20.1% | KM12 colon 0.945%

COc1cc(OC)cc(-c2ccc(-c3ccc(C(=N)N)cn3)s2)c1
inactive: T-47D breast 96.7% | BT-549 breast 95.1% | MDA-MB-435 melanoma 82.5% | MCF7 breast 13% | HCC-2998 colon 56.1% | KM12 colon 40.7%
active: SW-620 colon 5.08% | HCT-116 colon -12.6%

CN1CCN(c2ccc(Nc3ncc(C(N)=O)c(NCCCNC(=O)C4CCC4)n3)cc2)CC1
inactive: T-47D breast 107% | BT-549 breast 19.4% | MDA-MB-435 melanoma 66.9% | SW-620 colon 70.9% | MCF7 breast 48.9% | HCT-116 colon 43.2% | HCC-2998 colon 85.6% | KM12 colon 82.1%

O=C(NNC(=S)Nc1ccccc1)c1ccncc1
inactive: T-47D breast 109% | BT-549 breast 88.1% | MDA-MB-435 melanoma 112% | SW-620 colon 113% | MCF7 breast 94.2% | HCT-116 colon 104% | HCC-2998 colon 109% | KM12 colon 107%

O=C1CCCCN1CCCCC#Cc1cccc(C#Cc2cccnc2)c1
inactive: T-47D breast 84.1% | BT-549 breast 265% | MDA-MB-435 melanoma 84.6% | SW-620 colon 101% | MCF7 breast 101% | HCT-116 colon 141% and 39.7% | HCC-2998 colon 77.2% | KM12 colon 73.6%

O=C(NNc1ccccc1)C1CCCN1 (centres undefined)
inactive: T-47D breast 55.6% | BT-549 breast 104% | MDA-MB-435 melanoma 37.1% | SW-620 colon 68.2% | MCF7 breast 76.4% | HCT-116 colon 78.8% | HCC-2998 colon 82.2% | KM12 colon 31.9%

O=C(CCl)N(O)c1ccc(/C=C/c2ccccc2)cc1
inactive: T-47D breast 63.8% and 59.5% | BT-549 breast 73.5% and 62.4% | MDA-MB-435 melanoma 97.2% and 90% | SW-620 colon 74.3% and 53.5% | MCF7 breast 49.2% and 42.5% | HCT-116 colon 69.1% and 51.7% | HCC-2998 colon 75.7% and 89.3% | KM12 colon 102% and 91.6%

COc1ccc(/C(C)=C(\c2ccc(OCCN3CCOCC3)cc2)c2ccc(OC(=O)C3CCCCC3)cc2)cc1
inactive: T-47D breast 77.9% | BT-549 breast 112% | MDA-MB-435 melanoma 105% | SW-620 colon 102% | MCF7 breast 75.4% | HCT-116 colon 105% | HCC-2998 colon 107% | KM12 colon 98.1%

COc1cc(N=Nc2ccc(O)c3ncccc23)c2ncccc2c1
inactive: T-47D breast 20.2% | BT-549 breast 39% | MDA-MB-435 melanoma 42.4% | SW-620 colon 30.5% | MCF7 breast 27.5% | HCT-116 colon 19.4% | HCC-2998 colon 36.3% | KM12 colon 28.1%

COC(=O)[C@H]1Cc2c([nH]c3ccccc23)[C@@H](c2cccs2)N1
inactive: T-47D breast 92.9% | BT-549 breast 102% | MDA-MB-435 melanoma 100% | SW-620 colon 100% | MCF7 breast 103% | HCT-116 colon 104% | HCC-2998 colon 102% | KM12 colon 100%

CN(C)CCCn1c2nc(=O)[nH]c(=O)c-2nc2cc(Cl)c(Cl)cc21
inactive: T-47D breast 34.8% | BT-549 breast 113% | MDA-MB-435 melanoma 106% | SW-620 colon 13.6% | HCC-2998 colon 91.6% | KM12 colon 57.5%
active: MCF7 breast 4.93% | HCT-116 colon -18.5%

Nc1nc2ccccc2c2c(=O)c3ccc(Cl)cc3sc12
inactive: T-47D breast 53.9% | BT-549 breast 94.3% | MDA-MB-435 melanoma 101% | SW-620 colon 76% | MCF7 breast 29.9% | HCT-116 colon 82.1% | HCC-2998 colon 114% | KM12 colon 87.5%

COc1ccccc1/C=C1\COc2ccc(O)cc2C1=O
inactive: T-47D breast 82.8% | BT-549 breast 76.2% | MDA-MB-435 melanoma 14.9% | MCF7 breast 12.8% | HCT-116 colon 42% | HCC-2998 colon 113% | KM12 colon 16.6%
active: SW-620 colon 9.45%

COc1ccc(Cl)cc1Nc1nc(C(F)(F)F)ccc1C(=O)N/N=C/c1ccc(N(C)C)cc1
inactive: T-47D breast 82.7% | BT-549 breast 115% | MDA-MB-435 melanoma 121% | SW-620 colon 109% | MCF7 breast 218% | HCT-116 colon 80.3% | HCC-2998 colon 68.3% | KM12 colon 103%

CCOC(=O)c1ccc(Nc2ncnc3c2cnn3-c2cccc(F)c2)cc1
inactive: T-47D breast 100% | BT-549 breast 100% | MDA-MB-435 melanoma 103% | SW-620 colon 99.8% | MCF7 breast 95% | HCT-116 colon 99.3% | HCC-2998 colon 104% | KM12 colon 99.3%

COc1cc(CO)cc2cc3ccccc3nc12
inactive: T-47D breast 101% | BT-549 breast 102% | MDA-MB-435 melanoma 104% | SW-620 colon 102% | MCF7 breast 79.9% | HCT-116 colon 98.5% | HCC-2998 colon 106% | KM12 colon 102%

Cn1ccnc1CN1CCSC(C(=O)Nc2ccccc2)C1 (centres undefined)
inactive: T-47D breast 90.7% | BT-549 breast 93.3% | MDA-MB-435 melanoma 92.2% | SW-620 colon 96.9% | MCF7 breast 91.6% | HCT-116 colon 96.2% | HCC-2998 colon 98.6% | KM12 colon 97.7%

O=c1c(/C=C/c2ccco2)nnc2sc(Nc3ccc(Cl)cc3)nn12
inactive: T-47D breast 88.2% | BT-549 breast 99.9% | MDA-MB-435 melanoma 100% | SW-620 colon 103% | MCF7 breast 82.5% | HCT-116 colon 99% | HCC-2998 colon 96.3% | KM12 colon 103%

COc1ccc(/C=C2\COc3ccc(O)c(O)c3C2=O)c(OC)c1OC
active: MDA-MB-435 melanoma 8.59% | SW-620 colon 9.64%
inactive: T-47D breast 12.1% | BT-549 breast 46.9% | MCF7 breast 14.8% | HCT-116 colon 14.6% | HCC-2998 colon 65.6% | KM12 colon 33.5%

Cc1cccc(-c2nnc(SCC(=O)Nc3ncc(Cc4ccccc4)s3)n2N2C(=O)CSC2=S)c1
inactive: T-47D breast 43.8% | BT-549 breast 78.5% | MDA-MB-435 melanoma 48.5% | SW-620 colon 49.6% | MCF7 breast 56.2% | HCT-116 colon 25% | HCC-2998 colon 70.9% | KM12 colon 71.7%

COc1ccc(CN2CCc3c(Cl)nc(N)nc3C2=O)c(OC)c1
inactive: T-47D breast 12.8% [100 µM] | KM12 colon 11.1% [100 µM]
active: BT-549 breast -20.3% [100 µM] | MDA-MB-435 melanoma 1.81% [100 µM] | SW-620 colon -46.8% [100 µM] | MCF7 breast 6.65% [100 µM] | HCT-116 colon -72.7% [100 µM] | HCC-2998 colon -85.9% [100 µM]

N=c1c2c(-c3ccccc3)c(-c3ccccc3)oc2ncn1NC(=O)c1cccnc1
inactive: T-47D breast 96.2% | BT-549 breast 103% | MDA-MB-435 melanoma 104% | SW-620 colon 106% | MCF7 breast 98.5% | HCT-116 colon 96.1% | HCC-2998 colon 118% | KM12 colon 95.6%

CCOC(=O)n1cc(-c2nonc2-c2cn(C)c3ccc(OC)cc23)c2cc(F)ccc21
inactive: T-47D breast 73% | BT-549 breast 86.9% | MDA-MB-435 melanoma 85.7% | SW-620 colon 80.5% | MCF7 breast 77.6% | HCT-116 colon 77.3% | HCC-2998 colon 91.9% | KM12 colon 77.7%

COc1ccc(Oc2nc(Nc3ccc(N4CCOCC4)cc3)ncc2NC(=O)c2cccc(C(F)(F)F)c2)cc1
inactive: T-47D breast 76.5% | BT-549 breast 96.9% | MDA-MB-435 melanoma 98.2% | SW-620 colon 87.1% | MCF7 breast 79.3% | HCT-116 colon 70.2% | HCC-2998 colon 75.9% | KM12 colon 59.3%
